These results are taken from PubChem BioAssay AID651871 (Sanford-Burnham Center for Chemical Genomics, 2012).

“And” between values parts separate entries of the source, which are not always exact repeats. Equal entries are not always repeated.

In this assay the test system is HL-1. As to the kind of experiment: protection of cardiomyocytes from stress damage, SAR follow-up, cell-based, panel, H9c2 and HL-1, ATP luminescence, set 2 (AID 651871).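 Note: cells exposed to stressor for 2 h before ATP readout; reference of the scale not given here.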 Particulars: H9c2/HL-1 cardiomyocytes, H2O2 oxidative stress; with H2O2, run 4, at 79 µM (top of the series).
For `COc1cc(-c2cc(C(=O)Nc3cccc(C(=O)NCc4ccccc4)c3)c3ccccc3n2)cc(OC)c1OC`, the activity (protection/inhibition) came out at 17.9%.
Regarding `CCOC(=O)c1cccc(NC(=O)CNC(=O)c2cc(-c3cc(OC)c(OC)c(OC)c3)nc3ccccc23)c1`, the activity (protection/inhibition) was 25.9%.
Next, `COc1ccc2nc(-c3cc(OC)c(OC)c(OC)c3)cc(C(=O)NCC(=O)Nc3ccc(C(C)=O)cc3)c2c1`: 37.2% and 50%.
For `COc1ccc2c(c1OC)C(=O)N1c3ccccc3C(=O)N(Cc3cccc(Cl)c3Cl)C21` (centres undefined) the value was 8.81% and -13.3% and 3.82%.
